Spn PMK inh: S. pneumoniae PMK inhibition; actives 0.49% (n = 65,000); AID 539; inhibition, % at 10 µM; purified PMK, PK/LDH-coupled NADH absorbance 340 nm;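 active = top-ranked compounds by inhibition in the single 10 µM screen, taking a fixed number of the strongest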;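 also: 0% = full reaction with DMSO carrier and 100% = background rate without enzyme reaction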
Spn MK inh: blocks S. pneumoniae mevalonate kinase; inhibition, % at 10 µM; purified MK, PK/LDH-coupled NADH absorbance 340 nm; actives 0.48% (n = 65,000);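 active = ranked among the strongest by inhibition in the single 10 µM screen, a fixed top-ranked set picked for dose follow-up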
Fluor 339 460: intrinsic fluorescence of library compounds, ex339/em460 – biochemical, MLSMR library, data from DPM-DC assay, artefact control, profiling panel; compound autofluorescence, ex339/em460 nm, NADH buffer; hits give high values; 1 = no-compound wells, NADH background; fluorescence fold increase at 10 µM; actives 5.5% (n = 65,000);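 active = at 10 µM, mean starting fluorescence two-fold or more over control wells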;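 also: signal is the first read of a kinetic run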
Spn DPM-DC inh: inhibitors of Streptococcus pneumoniae diphosphomevalonate decarboxylase | purified DPM-DC, PK/LDH coupled NADH fluorescence | actives 0.49% (n = 65,000) | calls only at 10 µM;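 active = the 320 compounds with the highest percent inhibition in the single-dose primary screen, excluding strongly autofluorescent ones, cut at about 32% in these data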;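 also: kinetic rate of NADH fluorescence loss reporting ADP formed by the decarboxylase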
Abs 340nm: compound absorbs light at 340 nm | compound absorbance at 340 nm, fold over control | fold change at 10 µM | 65,000 tested, under 10 active | AID 708;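 active = at 10 µM dose, initial 340 nm absorbance at least 2 fold that of control wells; inactive = change under 2 fold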;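 also: initial absorbance extrapolated from kinetic A340 decline of NADH oxidation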
NADH enzymes: blocks coupling enzymes of NAD/NADH assays; IC50, µM (top dose mostly 10 µM), for the others: at the top dose inhibition; actives 0.02% (n = 65,000); coupled PK/LDH NADH assays, four targets;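 active = single-dose screening hits from any of four coupled enzyme assays that gave an IC50 when retested across doses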;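 also: the DPM-DC format reads NADH fluorescence rather than 340 nm absorbance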
Active calls of the source: *; i = inactive; . = no result given; + = active, no number. Sampled rows, rich in hits. Any-hit rate of the full collection: about 6.8%.

SMILES | Spn PMK inh | Spn MK inh | Fluor 339 460 | Spn DPM-DC inh | Abs 340nm | NADH enzymes
CCCOc1ccc(C2C(C(=O)OC)=CN(CCOC)C=C2C(=O)OC)cc1 | 17.0 | 7.0 | 2.56* | . | 1 | 7.0%
CCOC(=O)C1=C(N)n2c(s/c(=C\c3cccs3)c2=O)=C(C(=O)OCC)C1c1cccs1 (centres undefined) | 1.0 | 6.0 | 1.06 | i | 1.07 | 2.0%
Cc1ccc(-c2nc3cc(N)ccc3o2)c(C)c1 | 0.0 | 6.0 | 3.97* | . | 1.03 | 3.0%
COC(=O)c1ccccc1S(=O)(=O)N(Cc1ccco1)Cc1cc2cc(OC)ccc2[nH]c1=O | 15.0 | 10.0 | 2.13* | i | 1.03 | 15.0%
CC(C)Nc1oc(-c2cccc3ccccc23)nc1C#N | 2.0 | 3.0 | 3.79* | . | 1.05 | 3.0%
Cc1cc(=O)[nH]c(SCc2nc3ncccn3c2Br)n1 | 0.0 | 6.0 | 2.47* | . | 1.03 | 4.0%
O=c1cc(-c2ccncc2)oc2ccccc12 | 0.0 | 6.0 | 1.08 | i | 1.08 | 2.0%
COCCNC(=O)c1c(N)n(/N=C/c2cccs2)c2nc3ccccc3nc12 | 0.0 | 0.0 | 2.48* | . | 1.11 | 2.0%
O=P(C1=C(N2CCOCC2)/C(=C\c2ccccc2)CC1)(N1CCOCC1)N1CCOCC1 | 16.0 | 1.0 | 1.23 | i | 1.12 | 8.0%
CCCCNC1=C(Br)C(=O)CC(C)(C)C1 | 6.0 | 0.0 | 1.08 | i | 1.02 | 2.0%
CCc1cc2c(=O)c(Oc3ccccc3)c(C)oc2cc1O | 0.0 | 4.0 | 2.21* | . | 1.09 | 2.0%
CC(=O)c1c(C)[nH]c(C(=O)OCCCCN2C(=O)c3ccccc3C2=O)c1C | 14.0 | 3.0 | 1.08 | i | 1 | 6.0%
Cc1ccc(-c2cnc(-c3ccncc3)o2)cc1 | 11.0 | 4.0 | 2.17* | . | 1.15 | 8.0%
N#Cc1nc(-c2ccco2)oc1N1CCN(c2ccccc2)CC1 | 16.0 | 16.0 | 1.3 | i | 1.04 | 11.0%
O=S(=O)(Nc1cccnc1)c1ccc(Cl)c(C(F)(F)F)c1 | 1.0 | 2.0 | 1.13 | i | 1.05 | 1.0%
COc1ccc(-c2nc3cc(NC(=O)Cc4ccc(OC)c(OC)c4)ccc3o2)cc1 | 15.0 | 0.0 | 2.59* | . | 0.98 | 5.0%
COCCCn1c2nc3ccccc3nc2c2c(=O)n(Cc3ccccc3Cl)cnc21 | 0.0 | 8.0 | 2.87* | i | 1.09 | 5.0%
Clc1ccc2nc(NC3=NCN(CCN4CCOCC4)CN3)nc(-c3ccccc3)c2c1 | 14.0 | 14.0 | 2.23* | i | 1 | 17.0%
c1ccc(Cn2nnc3c(Nc4ccc5c(c4)OCO5)nc(C4CC4)nc32)cc1 | 0.0 | 0.0 | 3.68* | . | 1.12 | 0.0%
O=C(CSCc1cccc(F)c1)N1CCN(c2ccccc2)CC1 | 25.0* | 7.0 | 1.01 | i | 1 | 12.0%
O=C(Nc1cccc(-c2cn3cccnc3n2)c1)c1ccco1 | 11.0 | 0.0 | 5.37* | . | 1.08 | 6.0%
CCOC(=O)C1CCCN(c2ncnc3c2[nH]c2cccc(OC)c23)C1 (centres undefined) | 12.0 | 4.0 | 3.67* | . | 1.12 | 8.0%
Cc1nc2c(C(=O)N3CCCCC3)cnn2c(C)c1Cc1ccccc1F | 3.0 | 0.0 | 3.18* | i | 1.01 | 5.0%
Cc1ccc2[nH]c(=S)cc(C)c2c1 | 15.0 | 7.0 | 1.12 | i | 0.98 | 7.0%
Brc1ccccc1-c1nnc2sc(-c3ccc4c(c3)OCCO4)nn12 | 11.0 | 6.0 | 2.03* | i | 1.05 | 7.0%
SMILES | Spn PMK inh | Spn MK inh | Fluor 339 460 | Spn DPM-DC inh | Abs 340nm | NADH enzymes
CCN(CC)CC(=O)Nc1ccc(-c2nc3cc(NC(=O)CN(CC)CC)ccc3o2)cc1 | 12.0 | 5.0 | 2.97* | . | 1.06 | 4.0%
Cc1noc(C)c1CSc1ncnc2ccccc12 | 10.0 | 0.0 | 1.21 | i | 1.03 | 3.0%
C=CCNc1nc2c(c(=O)[nH]c(=O)n2C)n1CCCCC | 0.0 | 4.0 | 0.91 | i | 1.03 | 4.0%
Cn1c(C(=O)Nc2ccc3c(c2)OCO3)cc2c(=O)n(C)c3ccccc3c21 | 7.0 | 10.0 | 2.27* | . | 1.01 | 4.0%
COc1ccc(N2C(C)=CS/C2=C(/C#N)c2nnc(N3CCOCC3)n2-c2ccccc2)cc1 | 74.0* | 78.0* | 1.15 | + | 1.22 | 72.0%
COC(=O)C(c1cc(OC)c(O)c(OC)c1)(N1CCNC(C)C1)C(F)(F)F (centres undefined) | 14.0 | 3.0 | 1.05 | i | 1.02 | 6.0%
CC(/C=N/n1cnnc1)=C\c1ccco1 | 14.0 | 16.0 | 0.92 | + | 1.27 | 3441µM*
Cc1cc(C)n2nc(SCC#N)nc2n1 | 4.0 | 3.0 | 1.08 | i | 1.03 | 2.0%
Cc1cc(NC(=O)CCCS(=O)(=O)c2nc(-c3cccs3)cc(C(F)(F)F)n2)no1 | 13.0 | 3.0 | 3.37* | . | 1.17 | 8.0%
C=CCn1cnc2c(c1=O)c1nc3ccccc3nc1n2/N=C/c1cc(OC)c(OC)c(OC)c1 | 17.0 | 11.0 | 1.04 | i | 1.18 | 9.0%
C=CCn1c(SCC(=O)/C(C#N)=C(\C)N)nnc1C1CCCCC1 | 9.0 | 11.0 | 1.12 | i | 1.03 | 7.0%
COc1cccc(CC(=O)Nc2nccs2)c1 | 12.0 | 0.0 | 1.09 | i | 0.99 | 4.0%
Nn1c(CSc2nc3ccccc3o2)nnc1CSc1nc2ccccc2o1 | 15.0 | 9.0 | 1.02 | i | 0.96 | 3.0%
CC12CCC(=O)N1C(C(=O)O)Cc1c2[nH]c2ccccc12 (centres undefined) | 13.0 | 2.0 | 1.1 | i | 1.02 | 5.0%
Cc1ccc(CNC(=O)CSc2ncccn2)cc1 | 9.0 | 12.0 | 1.09 | i | 1 | 9.0%
CC(C)(C)OC(=O)N1CCN(c2ccc(NC(=O)c3cc4ccccc4oc3=O)cc2)CC1 | 0.0 | 8.0 | 1.01 | i | 1 | 3.0%
COC(=O)c1cccc(Oc2nc(N3CCOCC3)nc(N3CCOCC3)n2)c1 | 8.0 | 7.0 | 1.12 | i | 1.04 | 5.0%
Cc1ccc(-n2c(O)c(/C=N/n3cnnc3)c3ccccc3c2=O)cc1 | 0.0 | 3.0 | 2.2* | . | 1.09 | 2.0%
Cc1ccc2c(c1)-c1cc(C)nn1C(c1sccc1C)N2 (centres undefined) | 8.0 | 12.0 | 2.2* | i | 1.02 | 14.0%
CCCOc1ccc2c(C)c(CC(=O)OC)c(=O)oc2c1 | 6.0 | 9.0 | 3.72* | . | 1.13 | 8.0%
CCOC(=O)CC(N)c1ccc2c(c1)OCO2 (centres undefined) | 0.0 | 0.0 | 1.15 | i | 1.06 | 0.0%
C=CCn1c(NCc2ccccc2)nc2ccccc21 | 25.0* | 0.0 | 1.04 | i | 0.99 | 8.0%
c1ccc(C2Nc3ccccc3-c3nc4ccccc4n32)nc1 (centres undefined) | 1.0 | 9.0 | 2.34* | . | 1.09 | 5.0%
N#Cc1c(N)nc(N2CCCC2)c(C#N)c1-c1ccc(Cl)cc1 | 8.0 | 3.0 | 1.09 | i | 1.03 | 4.0%
Cc1cc2n(n1)C(c1sccc1C)Nc1c(C)cccc1-2 (centres undefined) | 6.0 | 5.0 | 2.06* | i | 1.02 | 4.0%

Screening data: PubChem BioAssay, SRMLSC
